Experiment [1] concerns the target D(1A) dopamine receptor (Homo sapiens) (UniProt P21728). Put plainly: NVS_GPCR_hDRD1: NovaScreen (NVS) G Protein-Coupled Receptor Assay for human Dopamine Receptor D1 (DRD1) (AID 2283269; active = hit-call score of the fitted dose curve at least 0.9, where 1 is the maximum). In a few lines: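 Extracted HEK293 DRD1 is incubated 1 h with compound and a tritiated or iodinated radioligand, then filtered and counted. Screening runs 25 uM in duplicate with on-plate positive and negative controls.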

The target of experiment [2] is human Retinoic Acid Receptor beta (RARb), RARB (gene 5915) (UniProt P10826). The experiment in a line: ATG_RARb_TRANS: Attagene TRANS-FACTORIAL HepG2 Assay for human Retinoic Acid Receptor beta (AID 2283004; active = hit-call score of the fitted dose curve at least 0.9, where 1 is the maximum). In a few lines: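 HepG2 cells transiently transfected with multiplexed GAL4-UAS reporter units expressing chimeric NR–Gal4 fusions; 24 h compound exposure. Reporter mRNA quantified by RT-PCR, 6-FAM labelling, HpaI digestion and capillary electrophoresis; gain-of-signal fitted against DMSO baseline.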
human Retinoic Acid Receptor beta (RARb), RARB (gene 5915), sequence (P10826 whole entry, looked up, the tested form may be a part): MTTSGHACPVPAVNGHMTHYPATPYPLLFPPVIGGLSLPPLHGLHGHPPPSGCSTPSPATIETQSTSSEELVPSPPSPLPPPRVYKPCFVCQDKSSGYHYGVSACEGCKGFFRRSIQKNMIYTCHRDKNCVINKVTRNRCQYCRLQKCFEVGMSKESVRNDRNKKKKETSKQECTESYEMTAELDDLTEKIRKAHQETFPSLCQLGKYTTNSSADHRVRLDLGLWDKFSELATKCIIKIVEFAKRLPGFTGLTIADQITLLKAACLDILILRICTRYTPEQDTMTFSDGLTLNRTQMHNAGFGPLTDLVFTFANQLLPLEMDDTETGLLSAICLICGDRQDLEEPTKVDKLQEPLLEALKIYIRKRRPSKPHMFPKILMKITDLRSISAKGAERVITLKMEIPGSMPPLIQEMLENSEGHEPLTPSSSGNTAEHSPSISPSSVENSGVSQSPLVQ

Experiment [3] in a line: CEETOX_H295R_OHPREG: CeeTox H295R High-throughput Steroidogenesis Assay for OH-Pregnenolone (OHPREG) (AID 2283434). Conditions: actives raise or lower the signal. The gist of the method:
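Hormone levels in spent medium were measured by tandem mass spectrometry following liquid-liquid extraction. Cells (H295R) had been forskolin-stimulated (10 uM, 48 h) before a 48 h chemical exposure at 0.1% DMSO, with activity fitted in both directions against DMSO.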

The nature of experiment [4]: CEETOX_H295R_PROG: CeeTox H295R High-throughput Steroidogenesis Assay for Progesterone (PROG) (AID 2283442).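 For AC50: human H295R adrenal cells primed with 10 µM forskolin before dosing.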 Conditions: actives raise or lower the signal. The gist of the method: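 H295R human adrenal cells were prestimulated with 10 uM forskolin for 48 h, then exposed to test chemical (0.1% DMSO final) for 48 h. Medium progesterone was MTBE-extracted and quantified by HPLC-MS/MS, with bidirectional fitting against DMSO.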

Experiment [5] in a line: CEETOX_H295R_MTT_cell_viability: Viability Assessment in the CeeTox HT-H295R MTT Assay (AID 2283718). In a few lines:
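MTT reduction (0.5 mg/ml, 4 h at 37 C; absorbance at 570 and 650 nm) gave viability as background-corrected percent change versus controls. H295R cells had 48 h forskolin (10 uM) prestimulation, then 48 h chemical exposure at 0.1% DMSO.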

Experiment [6] in a line: CCTE_Shafer_MEA_acute_spike_number: CCTE's Neural Acute Assay for Total Number of Spikes, Shafer Lab (AID 2284008).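 For AC50: curve fitted for decrease in spike count so AC50 reflects inhibitors.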 In a few lines:
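Primary rat cortical neurons on 16-electrode MEA wells; on DIV 13 or 15, 40-min baseline then 40-min recording with compound (0.03-40 uM) at 37 C. Spikes detected at 8x rms noise; percent change versus baseline, DMSO as negative control.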

Experiment [7] can be described thus: CCTE_Shafer_MEA_acute_firing_rate_mean: CCTE's Neural Acute Assay for Mean Firing Rate, Shafer Lab (AID 2284009).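 Note: analyzed for loss of signal so actives lower firing rate relative to DMSO.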 In a few lines: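 Percent change in well-mean firing rate was derived from extracellular spikes detected at 8x rms noise (300-5000 Hz band-pass) before and after a 40-min compound exposure. Cultures were primary rat cortical neurons, tested at 0.03-40 uM.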

Experiment [8] can be described thus: CCTE_Shafer_MEA_acute_burst_number: CCTE's Neural Acute Assay for Single-Electrode Bursts, Shafer Lab (AID 2284013). In a few lines: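 Spontaneous network activity of primary rat cortical neurons was recorded extracellularly on microelectrode arrays at 37 C, with 40-min periods before and during exposure to 0.03-40 uM compound on DIV 13 or 15.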
A short description of experiment [9]: CCTE_Shafer_MEA_acute_network_burst_percentage: CCTE's Neural Acute Assay for Percentage of Network Bursts, Shafer Lab (AID 2284022).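 Note: curves fitted for loss so actives lower network burst percentage.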 The gist of the method:
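Primary rat cortical neurons on 16-electrode MEA wells, treated on DIV 13 or 15 with compound (0.03-40 uM); 40-min baseline and 40-min post-exposure recordings at 37 C. Value is percent change in spikes within network bursts versus baseline, DMSO negative control.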

A short description of experiment [10]: CCTE_Shafer_MEA_acute_cross_correlation_area: CCTE's Neural Acute Assay for Area of Cross Correlation, Shafer Lab (AID 2284024).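 Note: area under pooled inter-electrode spike cross-correlation near zero lag as percent change from own baseline; curves fitted for loss of cross-correlation area so actives lower synchrony.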 In a few lines: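 Primary rat cortical neurons on 48-well MEA plates (16 electrodes/well) were recorded 40 min at baseline on DIV 13 or 15, then 40 min with compound (0.03-40 uM) at 37 C; cross-correlation area expressed as percent change from baseline.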

Read-out in experiment [11]: Collagen I, COL1A1 (gene 1277)
The experiment in a line: BSK_hDFCGF_CollagenI: BioMAP Diversity Plus: hDFCGF Assay for Collagen I Biomarker Activity (AID 2284250). Conditions: primary human foreskin fibroblasts. In a few lines:
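Primary human foreskin fibroblasts exposed to chemical for 24 h; Collagen I levels measured by ELISA. Cytotoxicity checked by SRB total-protein staining in parallel cultures.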

Read-out in experiment [12]: Interleukin-8 (IL8), CXCL8 (gene 3576)
Put plainly: BSK_KF3CT_IL8: BioMAP Diversity Plus: KF3CT Assay for Interleukin-8 (IL8) Biomarker Activity (AID 2284254). The conditions noted are these: primary human keratinocytes with fibroblasts. The gist of the method:
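Human primary keratinocyte plus foreskin fibroblast co-culture dosed with test chemicals; IL-8 measured by ELISA 24 h after dosing. Activity fitted in the positive direction relative to DMSO negative control.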

Read-out in the next experiment: KRT18 (gene 3875)
Put plainly: BSK_BE3C_Keratin818: BioMAP Diversity Plus: BE3C Assay for Keratin 818 Biomarker Activity (AID 2284282). Conditions: primary human bronchial epithelial cells. In a few lines:
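Primary human bronchial epithelial cells treated 24 h; Keratin 8/18 quantified by ELISA, fit relative to DMSO. Cytotoxicity tracked in parallel cultures by sulforhodamine B total-protein staining.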

Experiment [13] has as its target rat Peripheral-type Benzodiazepine Receptor (PBR), Tspo (gene 24230) (UniProt P16257). The experiment in a line: NVS_MP_rPBR: NovaScreen (NVS) Membrane Protein Assay for rat Peripheral-type Benzodiazepine Receptor (PBR) (AID 2283335; active = hit-call score of the fitted dose curve at least 0.9, where 1 is the maximum). In a few lines:
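Rat kidney membranes; radioligand binding with displacement, filter-based scintillation counting, 1 h incubation. Primary screen in duplicate at 25 uM, actives followed in concentration series; loss of binding vs DMSO.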

The target of experiment [14] is rat Thyrotropin Releasing Hormone Receptor (TRH), Trhr (gene 25570) (UniProt Q01717). The experiment in a line: NVS_GPCR_rTRH: NovaScreen (NVS) G Protein-Coupled Receptor Assay for rat Thyrotropin Releasing Hormone Receptor (TRH) (AID 2283329; active = hit-call score of the fitted dose curve at least 0.9, where 1 is the maximum;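 note: hit means lower bound tracer signal versus DMSO baseline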). The gist of the method: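 Test compounds are screened at 25 uM in duplicate against radioligand binding in rat forebrain membranes, with active pairs followed up over a concentration range. Detection uses filter-based radiodetection after a 4 h exposure.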
rat Thyrotropin Releasing Hormone Receptor (TRH), Trhr (gene 25570), sequence (Q01717 whole entry, looked up): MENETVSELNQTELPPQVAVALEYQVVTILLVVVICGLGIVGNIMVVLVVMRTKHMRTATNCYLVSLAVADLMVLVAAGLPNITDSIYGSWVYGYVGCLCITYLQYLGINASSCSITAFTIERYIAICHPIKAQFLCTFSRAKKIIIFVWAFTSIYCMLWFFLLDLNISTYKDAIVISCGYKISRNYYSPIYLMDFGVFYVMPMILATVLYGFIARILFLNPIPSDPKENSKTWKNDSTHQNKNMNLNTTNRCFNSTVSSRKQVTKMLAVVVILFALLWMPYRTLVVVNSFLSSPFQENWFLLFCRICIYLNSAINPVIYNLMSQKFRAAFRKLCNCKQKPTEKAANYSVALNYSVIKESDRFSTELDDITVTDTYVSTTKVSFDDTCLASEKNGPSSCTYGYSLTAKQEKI

The target in experiment [15] is Retinoic acid receptor alpha (Homo sapiens) (UniProt P10276). The experiment in a line: ATG_RARa_TRANS: Attagene TRANS-FACTORIAL HepG2 Assay for human Retinoic Acid Receptor alpha (RARa) (AID 2283005; active = hit-call score of the fitted dose curve at least 0.9, where 1 is the maximum). The gist of the method:
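Reporter transcripts, measured by RT-PCR with fluorescent labeling and capillary electrophoresis after 24 h dosing, reflect activity of an exogenous human RARa–GAL4 fusion in transiently transfected HepG2. Fitted for increase relative to DMSO.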

Experiment [16] has as its target Peroxisome proliferator-activated receptor gamma (Homo sapiens) (UniProt P37231). The experiment in a line: NVS_NR_hPPARg: NovaScreen (NVS) Nuclear Receptor Binding Assay for human Peroxisome Proliferator-activated Receptor gamma (PPARg) (AID 2283370; active = hit-call score of the fitted dose curve at least 0.9, where 1 is the maximum). The gist of the method: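 Cell-free binding to extracted PPARg protein, read by fluorescence polarization 2 h after dosing; loss of signal relative to DMSO baseline marks displacement. Primary screen in duplicate at 25 uM, actives retested in concentration series.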

Experiment [17] deals with Thyroperoxidase (TPO), gene 54314. The experiment in a line: CCTE_Simmons_AUR_rTPO: CCTE's Amplex UltraRed Assay for Thyroperoxidase (TPO) Inhibition, Simmons Lab (AID 2283662; active = hit-call score of the fitted dose curve at least 0.9, where 1 is the maximum;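 for AC50: potency for loss of signal meaning inhibition of peroxidase activity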). The gist of the method:
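Endpoint is decreased Amplex UltraRed fluorescence after a 30-min, 37C reaction of rat thyroid microsomes with 300 uM H2O2. Eight test concentrations (5 nM–87.5 uM final) in 0.5% DMSO, three biological replicates each.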

Experiment [18] can be described thus: CCTE_Simmons_CellTiterGLO_HEK293T: Viability Assessment in CCTE's Assays for Thyroperoxidase (TPO) Inhibition, Simmons Lab (AID 2283665; active = hit-call score of the fitted dose curve at least 0.9, where 1 is the maximum;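 for AC50: cells exposed to compound for 24 h before readout; actives reduce ATP signal below DMSO vehicle meaning cytotoxicity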). In a few lines:
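HEK293T cells in DMEM with 1% FBS, dosed 24 h at 37C with 8 concentrations, 5 nM–87.5 uM final, 0.5% DMSO. ATP measured by CellTiter Glo luminescence; loss of signal vs DMSO, three biological replicates.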
On the technique in general: Cellular ATP, detected with luciferase, serves as a proxy for viable cell number.

Experiment [19] addresses Luciferin 4-monooxygenase (Photinus pyralis) (UniProt P08659). Put plainly: CCTE_Simmons_QuantiLum_inhib_2: CCTE's Firefly Luciferase Inhibition Assay, Simmons Lab (AID 2283767; active = hit-call score of the fitted dose curve at least 0.9, where 1 is the maximum). The gist of the method:
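Cell-free recombinant firefly luciferase (5 ng/well) in 200mM potassium phosphate with 1 mg/ml BSA, 30 min at 37C with 8 concentrations from 5 nM to 87.5 uM [final], 0.5% DMSO. Luminescence read after D-luciferin (150uM)/dATP (147uM) reagent injection, pH 7.8; triplicates.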

This note sets out measurements from PubChem BioAssay (EPA / NIEHS).

The AC50 is the midpoint of the concentration-response curve, whichever way the signal moves.

Structures are written as SMILES. Results filed as inconclusive are left out. A structure can be active in one record and inactive in another. Calls of active or inactive are those of the source. Rule for the calls, unless noted: active = hit-call score of the fitted dose curve at least 0.9, where 1 is the maximum; inactive = score below 0.9.

Peroxisome proliferator-activated receptor gamma (Homo sapiens), sequence (P37231 whole entry, looked up): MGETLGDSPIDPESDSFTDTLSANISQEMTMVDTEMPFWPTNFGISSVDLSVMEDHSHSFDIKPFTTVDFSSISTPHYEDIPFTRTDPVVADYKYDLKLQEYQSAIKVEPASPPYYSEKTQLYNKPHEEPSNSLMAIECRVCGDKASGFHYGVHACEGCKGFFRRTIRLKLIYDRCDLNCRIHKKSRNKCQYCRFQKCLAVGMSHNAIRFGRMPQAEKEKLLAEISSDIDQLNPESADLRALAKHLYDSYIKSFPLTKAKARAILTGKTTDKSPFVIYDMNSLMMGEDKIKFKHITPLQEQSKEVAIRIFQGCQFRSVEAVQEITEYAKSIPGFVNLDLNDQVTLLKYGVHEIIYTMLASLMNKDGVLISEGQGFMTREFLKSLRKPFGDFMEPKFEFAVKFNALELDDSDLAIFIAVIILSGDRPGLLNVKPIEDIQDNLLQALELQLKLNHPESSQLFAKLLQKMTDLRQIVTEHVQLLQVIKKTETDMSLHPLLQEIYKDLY
rat Peripheral-type Benzodiazepine Receptor (PBR), Tspo (gene 24230), sequence (P16257 whole entry, looked up): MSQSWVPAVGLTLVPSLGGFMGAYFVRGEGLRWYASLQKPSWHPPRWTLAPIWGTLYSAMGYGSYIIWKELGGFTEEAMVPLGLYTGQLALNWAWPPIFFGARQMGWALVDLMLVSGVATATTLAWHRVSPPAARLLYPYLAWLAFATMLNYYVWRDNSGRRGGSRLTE
Retinoic acid receptor alpha (Homo sapiens), sequence (P10276 whole entry, looked up, the tested form may be a part): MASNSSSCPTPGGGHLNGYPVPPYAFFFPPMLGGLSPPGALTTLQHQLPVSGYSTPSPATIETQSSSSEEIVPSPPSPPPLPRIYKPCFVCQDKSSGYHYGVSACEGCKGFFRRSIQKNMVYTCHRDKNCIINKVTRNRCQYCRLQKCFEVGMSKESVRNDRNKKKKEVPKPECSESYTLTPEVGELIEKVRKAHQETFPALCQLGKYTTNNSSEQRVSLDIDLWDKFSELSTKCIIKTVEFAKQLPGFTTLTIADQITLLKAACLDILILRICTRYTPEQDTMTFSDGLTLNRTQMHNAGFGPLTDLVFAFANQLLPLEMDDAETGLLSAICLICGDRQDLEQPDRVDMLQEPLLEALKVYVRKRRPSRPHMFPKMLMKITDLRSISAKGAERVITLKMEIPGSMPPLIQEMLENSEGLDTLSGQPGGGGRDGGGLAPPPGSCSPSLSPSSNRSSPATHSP
Luciferin 4-monooxygenase (Photinus pyralis), sequence (P08659 whole entry, looked up): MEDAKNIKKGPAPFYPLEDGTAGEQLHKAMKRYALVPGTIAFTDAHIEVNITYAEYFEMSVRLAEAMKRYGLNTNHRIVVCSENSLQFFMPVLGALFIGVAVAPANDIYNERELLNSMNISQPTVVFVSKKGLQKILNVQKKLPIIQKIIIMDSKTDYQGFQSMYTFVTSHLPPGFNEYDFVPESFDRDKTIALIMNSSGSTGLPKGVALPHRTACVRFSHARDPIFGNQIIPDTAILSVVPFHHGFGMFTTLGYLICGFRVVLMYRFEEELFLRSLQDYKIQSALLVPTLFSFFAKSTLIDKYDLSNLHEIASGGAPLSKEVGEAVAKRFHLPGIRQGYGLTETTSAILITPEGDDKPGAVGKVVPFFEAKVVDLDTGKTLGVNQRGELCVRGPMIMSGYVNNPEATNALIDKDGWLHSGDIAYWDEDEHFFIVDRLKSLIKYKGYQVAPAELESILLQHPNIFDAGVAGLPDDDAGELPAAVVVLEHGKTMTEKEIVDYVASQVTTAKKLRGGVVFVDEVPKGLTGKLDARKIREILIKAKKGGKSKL
D(1A) dopamine receptor (Homo sapiens), sequence (P21728 whole entry, looked up): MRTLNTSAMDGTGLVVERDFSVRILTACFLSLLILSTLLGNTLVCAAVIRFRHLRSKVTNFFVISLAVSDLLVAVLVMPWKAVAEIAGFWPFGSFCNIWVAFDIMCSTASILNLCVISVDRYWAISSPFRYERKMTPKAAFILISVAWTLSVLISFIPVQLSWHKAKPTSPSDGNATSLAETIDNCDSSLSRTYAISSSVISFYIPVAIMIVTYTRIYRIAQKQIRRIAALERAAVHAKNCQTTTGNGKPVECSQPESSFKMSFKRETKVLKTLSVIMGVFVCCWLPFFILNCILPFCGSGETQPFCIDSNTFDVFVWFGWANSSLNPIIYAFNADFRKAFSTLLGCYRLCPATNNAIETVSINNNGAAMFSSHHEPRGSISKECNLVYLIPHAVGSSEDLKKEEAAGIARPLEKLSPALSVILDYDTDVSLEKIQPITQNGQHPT

For `O=C1C(Cl)=C(Cl)C(=O)C(Cl)=C1Cl`, the AC50 in experiment [1] is 4010 nM (active).

As to `CN1C(=O)CCS(=O)(=O)C1c1ccc(Cl)cc1` (stereo unspecified), the call in experiment [2] was inactive.

As to `CC(C)(C)C(O)C(Oc1ccc(-c2ccccc2)cc1)n1cncn1` (stereo unspecified), the compound was called inactive in experiment [3], in [4] and in [5].

Turning to `O=[N+]([O-])O`, the AC50 was 88.6 nM (active) in experiment [6]; 88.5 nM (active) in [7]; 189 nM (active) in experiment [8]; 38.6 nM (active) in experiment [9]; 230 nM (active) in [10]. Further, the compound was called inactive in [6], in [7], in [8], in experiment [9], in [10] and in [11]. Besides, the result (in [12]; in the experiment with KRT18 (gene 3875)) was inactive.

With `CC(C)COP(=O)(OCC(C)C)OCC(C)C`, the AC50 in experiment [13] was 19200 nM (active).

On to `c1ccc(Nc2ccc3ccccc3c2)cc1`, for which the AC50 in [13] was 25000 nM (active). Besides, the compound was called inactive in experiment [3], in experiment [4] and in experiment [5].

Regarding `Oc1ccc(C2(c3ccc(O)cc3)c3ccccc3-c3ccccc32)cc1`, the AC50 is 8.82 nM (active) in experiment [6]; 8.83 nM (active) in experiment [7]; 35.9 nM (active) in experiment [8]; 26400 nM (active) in [9]; 25.2 nM (active) in [10]; 151 nM (active) in experiment [11]. Further, the AC50 was 8380 nM (active) in [12] and 150 nM (active) with KRT18 (gene 3875). Moreover, the result (in [11]; in experiment [12]; with KRT18 (gene 3875)) was inactive.

Turning to `CCCC=NO`, the result in experiment [14] was inactive.

Take `Nc1ccccc1C(=O)OCCc1ccccc1`: the result in [2] and in experiment [15] was inactive.

Take `O=[N+]([O-])C=Cc1ccccc1`: the AC50 in experiment [1] was 8250 nM (active).

Take `CC(C)(c1cc(Cl)c(O)c(Cl)c1)c1cc(Cl)c(O)c(Cl)c1`: the compound was called inactive in [14], in [16] and in [19]. Further, the results for the AC50 in [16], in experiment [17] and in experiment [18] were 1540 nM (active), 19800 nM (active) and 90800 nM (active), respectively.

`O=C=Nc1ccccc1`: the compound was classed as inactive in experiment [15], in experiment [17], in [18], in experiment [5] and in [19]. For the same compound, the AC50 was 499 nM (active) in [3] and 492 nM (active) in [4].

Consider `CC(C)C#N`, for which the outcome in experiment [15] was inactive.

With `C=CCN(CC=C)C(=O)C(Cl)Cl`, the call in [14] was inactive.

Consider `CCc1cccc(C)c1N(C(=O)CCl)[C@@H](C)COC`, for which the compound was called inactive in experiment [2] and in experiment [16]. In experiment [13], the AC50 is 4350 nM (active).

In the case of `CC(C)C(=O)Cl`, in experiment [1], the call was inactive.

On to `C[N+](C)=CCl`, for which, in [15], the compound was classed as inactive.

For the compound `CC1CCCC1.[C-]#[O+].[C-]#[O+].[C-]#[O+].[Mn]`, the result in [2], in experiment [14], in experiment [18] and in [19] was inactive. The AC50 in [17] is 26400 nM (active).

Turning to `CC(C)c1ccc(O)cc1`, in experiment [17], the AC50 is 2240 nM (active). Besides, the call in experiment [18] and in [19] was inactive.
